This is one part of a sample in which hits are shown more often than they occur.
ST2 IL33 inh – blocks human ST2 binding to IL-33; Q01638; AlphaLISA ST2-Fc/biotin-IL-33 interaction, 1 h; inhibition, % for hits at 17 µM; 78,000 compounds, 2.3% hits; AID 1259354; in the data active = inhibition above about 30%
Target sequence (Q01638 whole entry, looked up): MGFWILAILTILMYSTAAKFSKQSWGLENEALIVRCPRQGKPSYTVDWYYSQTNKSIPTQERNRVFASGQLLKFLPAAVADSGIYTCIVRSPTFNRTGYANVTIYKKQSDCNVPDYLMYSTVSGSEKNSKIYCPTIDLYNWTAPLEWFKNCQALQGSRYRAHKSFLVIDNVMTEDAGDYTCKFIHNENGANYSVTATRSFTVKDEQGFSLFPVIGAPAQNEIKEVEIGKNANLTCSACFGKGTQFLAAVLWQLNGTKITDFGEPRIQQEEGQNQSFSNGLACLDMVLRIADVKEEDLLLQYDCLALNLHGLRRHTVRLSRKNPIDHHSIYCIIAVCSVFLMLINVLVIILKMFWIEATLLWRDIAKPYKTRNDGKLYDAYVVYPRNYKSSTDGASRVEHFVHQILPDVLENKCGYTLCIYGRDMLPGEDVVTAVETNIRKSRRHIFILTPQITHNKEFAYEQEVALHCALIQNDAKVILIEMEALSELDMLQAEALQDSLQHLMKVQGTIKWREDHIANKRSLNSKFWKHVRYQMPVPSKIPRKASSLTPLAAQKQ
Active calls of the source: *; i = inactive; ! = not confirmed by another sample.

SMILES	ST2 IL33 inh
Cc1[nH]cnc1CN(C)Cc1ccccc1-n1cccn1	i
CCCc1cnc(C)nc1-c1c(F)cccc1OC	i
NC[C@H]1O[C@@H](CO)[C@@H](O)[C@H]1N1CCN(c2ccc(F)cc2)CC1	i
Cc1cc(/C=C2/C(=O)NC(=O)N(c3ccccc3)C2=O)c(C)n1-c1ccc([N+](=O)[O-])cc1	i
CC(Sc1oc(-c2ccco2)nc1S(=O)(=O)c1ccccc1)c1ccccc1 (configuration not stated)	i
Cc1ccc(-n2c(SCC(=O)N3CCCCC3)nc3c(c2=O)SCC3)cc1	i
COc1cccc(NS(=O)(=O)c2ccc3c(c2)CCN3C(=O)C2CCC2)c1	i
O=[N+]([O-])c1ccccc1Oc1ccccc1	30%*
O=C(CCn1c(=O)c2sccc2n(Cc2ccc([N+](=O)[O-])cc2)c1=O)NCc1ccccc1	i
CN(C)c1ccc(CN2C[C@H](O)C[C@H]2c2nc(-c3ccccn3)no2)cc1	i
CC12CN3CC(C)(CN(C1)C3c1ccc([N+](=O)[O-])cc1)C2=O (configuration not stated)	i
CCOc1ccc(-c2nc(SCC(=O)NCC3CCCO3)n3[nH]c(=O)cc3n2)cc1 (configuration not stated)	i
COc1cc(/C=C2\C(=O)N(c3cccc(C(=O)O)c3)N=C2C)cc([N+](=O)[O-])c1O	i
CS(=O)(=O)N(CC(=O)N1CCN(c2ccccc2F)CC1)c1ccccc1Br	i
C=CCN(CC=C)C(=O)C(c1ccccc1)c1ccccc1	i
COc1ccc2c(c1)c(C(=O)CN1CCOCC1)c(C)n2C	i
O=C1NC(=O)/C(=C\c2ccc(Cl)cc2Cl)S1	31%*
COc1cc(C(=O)N2CCCN(C)C3(CCN(C)CC3)C2)nc(OC)n1	33%*
CC1CCc2cc(F)ccc2N1S(=O)(=O)c1ccc([N+](=O)[O-])cc1 (configuration not stated)	36%*
O=c1oc(-c2ccccc2[N+](=O)[O-])nc2ccc(I)cc12	i
Cc1ccc[n+](C2C(c3ccc([N+](=O)[O-])cc3)C(C#N)=C([S-])NC2(O)C2CC2)c1 (configuration not stated)	50%*
Cn1c(=O)c2c(nc(Br)n2Cc2ccc(F)cc2)n(C)c1=O	i
COc1cc(-c2nc3cnccn3c2Nc2ccc3c(c2)OCCO3)ccc1O	i
O=C(Cc1ccc(F)cc1)NCCN1CCOCC1	i
Cc1ccc(C(=O)CSc2nc3ccccc3[nH]2)cc1	i
SMILES	ST2 IL33 inh
Cc1ccc(C2(CN3CCCC(Cn4ccnc4)C3)CCNCC2)nc1 (configuration not stated)	i
CCCCSc1nc2c(c(=O)n1-c1ccccc1OC)SCC2	i
COc1ccccc1C1C(C#N)=C(C(=C=[N-])C#N)NC(O)(C2CC2)C1[n+]1ccc(C)cc1 (configuration not stated)	i
CC(C)C(NC(=O)c1ccco1)C(=O)O (configuration not stated)	32%*
O=C(Nc1ccc(Br)cc1)c1cc(-c2ccc(Cl)cc2)on1	i
COc1cc(/C=C2/C(=O)NN(c3ccc(Cl)cc3)C2=O)cc(OC)c1O	30%*
Nc1c(S(=O)(=O)O)cc(Nc2ccc(Nc3nc(Cl)nc(Nc4ccc(S(=O)(=O)O)cc4)n3)c(S(=O)(=O)O)c2)c2c1C(=O)c1ccccc1C2=O	81%*
COc1cc(/C=C2\N=C(SC)SC2=O)cc(OC)c1OC	30%*
Cc1cc(N(C)C)nc(Nc2ccc(NC(=O)CC3CCCC3)cc2)n1	i
COc1ccc(OC)c(NC(=O)c2c(OC)cccc2OC)c1	35%*
O=C(NCc1ccccc1)c1ccc2nc3sc4c(c3c(=O)n2c1)CCCC4	i
OCC1(O)CCN(CC(c2ccccc2)c2ccccc2)CC1	i
CO[C@H]1CN(C(=O)C2CCN(C(=O)c3ccccn3)CC2)CC[C@H]1N	i
CC(=O)Nc1ccc(S(=O)(=O)Nc2ccc(C(C)C)cc2)cc1	i
O=c1c2sccc2n(Cc2ccccc2)c(=O)n1-c1cc(F)ccc1F	i
Cc1ccc(NC(=O)CCNC(=O)c2ccc(-n3cnnc3)cc2)cc1	i
Clc1ccc(-c2ncnn2-c2ccc(Br)cc2)cc1	33%*!
N#CCc1nc(-c2ccc(-c3ccccc3)cc2)cs1	i
Cc1cc(NC(=O)c2noc3c2CC(C)CC3)no1 (configuration not stated)	i
N#Cc1c(N)n(-c2ccc(Cl)cc2)c2nc3ccccc3nc12	i
CC(=O)Nc1ccccc1-c1ccc(C)o1	i
COc1ccc(Nc2c(-c3ccccn3)nc3ccc(Br)cn23)cc1	i
CCC1CCCCN1CCCNC(=O)c1cc2cc3ccc(Cl)cc3nc2o1 (configuration not stated)	i
COc1cc(N2CCC(Cn3cc(CO)nn3)CC2)ncn1	65%*
Cc1ccc(S(=O)(=O)Nc2nc(N3C(=O)c4ccccc4C3=O)n(-c3ccccc3)n2)cc1	i
SMILES	ST2 IL33 inh
COc1ccc(-n2nc3c(c2NC(=O)c2cccc(C(F)(F)F)c2)CS(=O)C3)cc1 (configuration not stated)	i
CNc1ccnc(N2CCC(C(O)c3cccnc3)CC2)n1 (configuration not stated)	i
COCCNC(=O)c1cc2cc3ccc(Cl)cc3nc2o1	i
COc1ccc(I)cc1S(=O)(=O)NCCN1CCOCC1	i
O=C1NN(c2ccc(Cl)c(Cl)c2)C(=O)/C1=C\c1ccc(-c2cccc(C(=O)O)c2)o1	i
O=C(CSc1nc2ccc(NC(=O)c3ccccc3F)cc2s1)NCC1CCCO1 (configuration not stated)	i
COc1ccc(Cl)cc1N(C)C(=O)Cc1c(C(=O)O)[nH]c2ccc(Cl)cc12	i
Oc1oc(-c2ccc(Br)cc2)nc1C=Nc1cc(Cl)ccc1Cl	i
O=C(O[C@@H]1Cc2c(O)cc(O)cc2O[C@@H]1c1cc(O)c(O)c(O)c1)c1cc(O)c(O)c(O)c1	31%*
NC(=O)CCc1c[nH]c2ccccc12	i
CC(=O)c1ccc(OC(=O)N2CCCCC2)cc1	i
COc1cccc(OCCOc2ccc(/C=C3\C(=O)NN(c4ccccc4)C3=O)cc2)c1	i
Cc1ccccc1NC(=O)c1ccco1	i
CCOC(=O)C1C(=O)C=C(c2ccc(OC)c(OC)c2)CC1c1ccco1 (configuration not stated)	i
Cc1ccc(S(=O)(=O)N(Cc2ccc([N+](=O)[O-])cc2)C(C)(C)C)cc1	i
CN(CCCc1cnn(C)c1)C(=O)c1ccc(-c2ccn[nH]2)cc1	i
COCc1cc(C)nc(SCc2ccccc2Cl)c1C#N	i
O=C1NN(c2ccc(Br)cc2)C(=O)/C1=C\c1cccn1-c1ccc([N+](=O)[O-])cc1	33%*
COc1ccccc1/C=C1/C(=O)NN(c2ccc(C)c(Cl)c2)C1=O	i
Cc1csc(=Nc2ccccc2)n1CC(=O)c1ccc(Cl)cc1	36%*
COc1ccc(N(CC(=O)Nc2ccc(C)c(Cl)c2)S(C)(=O)=O)cc1	i
O=C(O)c1ccc(NC2=CC(=NS(=O)(=O)c3ccc(Cl)cc3)c3ccccc3C2=O)cc1	48%*
CC(C)N1CCCC(CNC(=O)c2cn[nH]c2-c2ccccc2)C1 (configuration not stated)	i
